From PubChem BioAssay
Tg IFNy HTS: T. gondii growth inhibition with IFN-gamma, primary screen, cell-based; 69,000 tested, 3.8% active; AID 1259416, 2018; Toxoplasma gondii growth in IFN-gamma-treated host cells; active compounds read low; activity change, negative = inhibition, % (test concentration not listed); in the data active = activity change below about -70%, passing the limit was not always enough;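 note: host cells are HeLa cells infected with Toxoplasma gondii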
Of the large screens only hits and unclear results are named; the others gave an inactive call; ! = a repeat was not active. This excerpt belongs to a sample that is enriched for hits.

CCOC(=O)C1c2ccccc2Oc2ccccc21	none
CSc1cccc(NC(=O)Cn2c(=O)ccc3cc(S(=O)(=O)N4CCC(C)CC4)ccc32)c1	none
Cc1ncc(C(=O)N2CCC(c3cc4nc(C(C)C)cc(C(F)(F)F)n4n3)CC2)c(C)n1	none
Nc1ncnc2c1ncn2CCOCP(=O)(O)O	none
CC(C)c1nc(CCNC(=O)c2cn(-c3ccccc3)nn2)cs1	none
C[C@@H]1CN([C@@H](C)CO)C(=O)c2c(c3ccccc3n2C)-c2ccccc2CO[C@@H]1CN(C)C(=O)[C@@H](Cc1ccccc1)N(C)C	none
Cn1nc(C2CCN(C(=O)C3CCOCC3)CC2)n(Cc2ccccc2)c1=O	none
Cc1ccc2oc(C(=O)N(C)C(C)c3nccs3)cc2c1 (stereo not given)	none
COc1ccc(-c2nc(N(CC(C)C)CC(C)C)c3ccccc3n2)cc1	none
Cn1cnc(S(=O)(=O)N2CCC3NC(=O)CC32)c1 (stereo not given)	none
CN(C)C1CC2(CCN(C(=O)c3ccno3)CC2)C1	none
COc1ccc2cc(-c3cc(-c4cc(Cl)cc(Cl)c4)nn3[C@@H](C)c3ccc(C(=O)NCCC(=O)O)cc3)ccc2c1	Tg IFNy HTS -73
Cc1ccc2cccc(SCC(=O)Nc3ccc4c(c3)oc3ccccc34)c2n1	none
O=S(=O)(NCCSCc1c(F)cccc1Cl)c1cccc2nonc12	none
O=C(NCCN1CCOC1=O)c1cccc2ccnn12	none
Cc1nc(CCNC(=O)CCNC(=O)c2ccc(F)cc2)nc2c1CCC2	none
CN(Cc1cccs1)c1nc(C(C)(C)C)nc2c1cnn2C	none
CCN1c2cc(C)ccc2-n2cccc2C12CCN(S(=O)(=O)c1c(C)cc(C)cc1C)CC2	Tg IFNy HTS -118
COc1cc2c(cc1-c1cncn1Cc1ccccc1CN(C)C)OCCCO2	none
CCCS(=O)(=O)N1CCO[C@H]2[C@@H](Oc3cccnc3)CC[C@H]21	none
COCCCC1CCCCN1C(=O)CC(=O)Nc1cc(C)cc(C)c1 (stereo not given)	none
C[C@]12CCC3c4ccc(O)cc4CCC3C1CC[C@@H]2OC(=O)CCC1CCCC1 (stereo not given in full)	Tg IFNy HTS -72!
O=C(NCCc1csc(-c2ccccc2)n1)c1ccc(Cl)cc1	none
Cc1ccc2c(C)c(C(=O)N3CCC(c4ccccc4C(=O)O)C3)oc2c1 (stereo not given)	none
CCc1cn[nH]c1C1CCCN(C(=O)c2cc3cc(Cl)cc(OC)c3o2)C1 (stereo not given)	none
COc1cc2c(Oc3ccc(NC(=O)C4(C(=O)Nc5ccc(F)cc5)CC4)cc3F)ccnc2cc1OCCCN1CCOCC1	none
Cc1ccc(-c2noc(C3CCN3C(=O)c3ccc(=O)[nH]n3)n2)s1 (stereo not given)	none
O=C(c1cnc[nH]1)N1CCC2(CC(Oc3cccnc3)CO2)C1 (stereo not given)	none
CCc1ccc(NC(=O)CN2C(=O)CCc3cc(S(=O)(=O)N4CCCCC4)ccc32)cc1	Tg IFNy HTS -97
COc1ccc(C(=O)NCCc2csc(-c3ccc(Cl)cc3)n2)cc1	none
COc1ccc(C(=O)Nc2ccc(-c3nc(Cn4nc(C)cc4C)c(C)o3)cc2)cc1	Tg IFNy HTS -91.7
Cc1cccc(N2CCN(C(=O)c3ccc(-c4csc(C5CC5)n4)cc3)CC2)c1C	none
CCOC(=O)c1nc(N(C)c2ccccc2C)c2ccccc2n1	none
Cc1ccc(NC2=CC(=O)c3sc(C)nc3C2=O)cc1	Tg IFNy HTS -76
C[C@@H]1CCCCO[C@@H](CN(C)Cc2ccncc2)[C@@H](C)CN([C@@H](C)CO)C(=O)c2cc(NS(=O)(=O)c3ccc(Cl)cc3)ccc2O1	none
O=C(O)c1cc([N+](=O)[O-])ccc1NCCCc1ccccc1	none
CCN(CC)c1nc(Nc2ccc(OC)cc2)nc(Nc2ccc(OC)cc2)n1	Tg IFNy HTS -97.5
Cn1ccnc1C(=O)N1CCCC2(CCC(=O)N2)C1 (stereo not given)	none
Cc1cc(N)n(CC(=O)N2CCCC3(CCN(C)C3)C2)n1 (stereo not given)	none
Cc1cccc(-c2nc(C)c(CCNC(=O)C(=O)Nc3c(C)cc(C)cc3C)s2)c1	Tg IFNy HTS -79
C=CCn1c(=O)c(C(=O)Nc2ccccc2OCC)c(O)c2ccccc21	none
CN1CCc2ncc(CNC(=O)c3nccn3C)n2CC1	none
Cn1nccc1C(NC(=O)C1Cc2cc(Cl)ccc2O1)c1ccccc1 (stereo not given)	none
CC(=O)O[C@@H]1CC2C(C)(C)C(=O)C=C[C@]2(C)C2CC[C@@]3(C)[C@H](c4ccoc4)OC(=O)[C@H]4O[C@]43[C@@]21C (stereo not given in full)	none
COc1ccc(CCNC(=O)C2CCCN2C(=O)Nc2ccc(C)cc2)cc1OC (stereo not given)	none
CCS(=O)(=O)N1CCC2(CC1)CN(Cc1nccs1)CCO2	none
Cc1ccc(Nc2nc(C(=O)NCc3ccc(OC(C)C)cc3)nc3ccccc23)cc1	none
CO[C@@H]1CN(C)C(=O)c2cc(NC(C)=O)ccc2OC[C@H](C)N(Cc2ccncc2)C[C@H]1C	none
CSc1cccc(NC(=O)Cn2ncc3c(N4CCCCCC4)ncnc32)c1	none
Cc1ccc(Nc2nc(C(=O)Nc3ccc4c(c3)OCCO4)nc3ccccc23)cc1	none
O=C(NCc1ccco1)c1c(O)c2cccnc2n(-c2ccc(F)cc2)c1=O	Tg IFNy HTS -79
O=C(c1ccc2c(c1)OCO2)N1CCCCC1	none
Cc1ncc(CC(=O)N2CCc3[nH]nc(-c4ccccc4F)c3C2)c(=O)[nH]1	none
CCOc1cc([C@@H](CS(C)(=O)=O)N2C(=O)c3cccc(NC(C)=O)c3C2=O)ccc1OC	none
COc1cc(-c2coc3cc(OCc4ccccc4)c(OC)c(O)c3c2=O)cc(OCc2ccccc2)c1OC	Tg IFNy HTS -79
COc1ccccc1N(Cc1nc(-c2ccccc2)oc1C)S(=O)(=O)c1cccs1	none
CCn1nc(C(C)C)cc1C(=O)NCC1CCCN(S(C)(=O)=O)C1 (stereo not given)	none
O=C(CC1SC(=Nc2ccccc2)NC1=O)Nc1ccccc1 (stereo not given)	none
CCC(=O)Nc1ccc(-c2ccc(OC)nc2)c(C)n1	none
CC1CCN(S(=O)(=O)c2ccc3c(ccc(=O)n3CC(=O)Nc3cccc(F)c3)c2)CC1	Tg IFNy HTS -81
CC1CCN(S(=O)(=O)N2CCN(CC(O)c3ccc4c(c3)CC(C)O4)CC2)CC1 (stereo not given)	none
CCc1csc(CNC(=O)[C@@H](N)CC2CCCCC2)n1	none
C/C=C/c1ccc(C2[C@H]3CNC[C@@H]2N3C(=O)Nc2ccccc2Cl)cc1 (stereo not given in full)	none
O=C1SCCc2c1n(Cc1ccccc1)c1ccccc21	none
CCc1ccc(NC(=O)Cn2ncc3c(N4CCCCCC4)ncnc32)cc1	none
COc1cccc(C(=O)N2CCc3c([nH]c4ccccc34)C2c2ccc(SC)cc2)c1 (stereo not given)	none
CC(=O)N(C)Cc1nc2ccccc2n1CCCCOc1ccccc1Cl	none
CC(C)OCCCN(C)C1CCN(S(=O)(=O)c2ccc3[nH]c(=O)ccc3c2)CC1	none
CC(C)CCNC(=O)Cn1ncc2c(N3CCN(c4ccccn4)CC3)ncnc21	none
Oc1c(Cl)cc(Cl)cc1Sc1cc(Cl)cc(Cl)c1O	Tg IFNy HTS -84!
C[C@@H]1CN([C@@H](C)CO)C(=O)Cc2cc(NS(=O)(=O)c3ccc(Cl)cc3)ccc2O[C@@H]1CN(C)C(=O)Nc1ccc(C(F)(F)F)cc1	Tg IFNy HTS -79
COc1cc(COc2ccc3c(C)c(Cc4ccccc4)c(=O)oc3c2)cc(OC)c1OC	none
COc1ccc2c(c1)CCC/C2=N\NC(N)=S	Tg IFNy HTS -99
C=CCN(Cc1cccnc1)Cc1ccccc1C	none
Fc1cccc(CNc2c3c(nc4cc(-c5cccc(Cl)c5)nn24)CCC3)c1	Tg IFNy HTS -90
CC1C(c2ccccc2)N(C)C(c2ccccc2)CC1(O)Cc1ccccc1 (stereo not given)	Tg IFNy HTS -85
Nc1nc2ccc(Cl)cc2c2nc(-c3ccco3)nn12	none
CCNC(=O)c1nc(-c2ccc(Cl)cc2)n2c1CCCCC2	none
O=C(NCCS(=O)(=O)c1ccc(F)cc1)C1OCCc2ccccc21 (stereo not given)	none
Cc1cc(NC(=O)c2cccc3ccccc23)cc(C)c1OCC(=O)N1CCOCC1	none
